This assay relates to NCI-H1944. The assay can be described thus: normalised cell viability (NPI; 0 = phenylarsine oxide control, 1 = DMSO control) (fraction of DMSO control); NCI-H1944 is a non-small cell lung cancer line; higher = more viable cells (less compound toxicity). As to conditions: 6 days.
[1] abbreviates: glucocorticoid arm: hydrocortisone 2.75 uM co-treatment, compound 1 µM.
The mark [2] stands for this setting: glucocorticoid arm: hydrocortisone 2.75 uM co-treatment, compound 5 µM.
Setting [3] is: glucocorticoid arm: hydrocortisone 2.75 uM pre-treated 2 days and continued, compound 1 µM.
Setting [4] is: glucocorticoid arm: hydrocortisone 2.75 uM pre-treated 2 days and continued, compound 5 µM.
The mark [5] stands for this setting: glucocorticoid arm: vehicle, compound 1 µM.
Setting [6] is: glucocorticoid arm: vehicle, compound 5 µM.

Counter-ions that a name gives are not always drawn. ± gives the standard deviation of the averaged measurements. Whole data set: some 1,900 compounds, median “normalised cell viability (NPI; 0 = phenylarsine oxide control, 1 = DMSO control)” near 1, cut for the lowest 2% near 0.039. The sample holds the lowest values, similar compounds and a random draw of the others, so the mix is not that of the screen.
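Also: CTB read-out in 384-well plates, triplicate wells, NPI normalised per plate against 1 µM phenylarsine oxide (0) and 0.1% DMSO (1) controls.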

As for `Nc1ccc(-c2ccc3ncc4ccc(=O)n(-c5cccc(C(F)(F)F)c5)c4c3c2)cn1` [Torin 2], the normalised cell viability worked out at 0.175 ± 0.0021 under setting [1]; 0.171 ± 0.0032 under setting [2]; 0.267 ± 0.012 under setting [3]; 0.299 ± 0.0097 under setting [4]; 0.0254 ± 0.002 under setting [5]; 0.0207 ± 0.0023 under setting [6].

On to `CCC(=O)N1CCN(c2ccc(-n3c(=O)ccc4cnc5ccc(-c6cnc7ccccc7c6)cc5c43)cc2C(F)(F)F)CC1` [Torin 1], for which the normalised cell viability by setting is: under setting [1], 0.4 ± 0.0087; under setting [2], 0.383 ± 0.013; under setting [3], 0.532 ± 0.018; under setting [4], 0.518 ± 0.022; under setting [5], 0.223 ± 0.023; under setting [6], 0.286 ± 0.01.

In the case of `O=C(O)[C@H]1C[C@H](C(=O)O)N1` (relative stereo) [trans-Azetidine-2,4-dicarboxylic acid], the normalised cell viability is 1.007 ± 0.0058 under setting [1]; 1.007 ± 0.0058 under setting [2]; 1.005 ± 0.0087 under setting [3]; 1.01 under setting [4]; 0.9843 ± 0.0025 under setting [5]; 0.9883 ± 0.0091 under setting [6].

Consider `CC(C)(C)c1cnc(CSc2cnc(NC(=O)C3CCNCC3)s2)o1`, for which the normalised cell viability by setting is: under setting [1], 0.0382 ± 0.0034; under setting [2], 0.036 ± 0.0061; under setting [3], 0.148 ± 0.013; under setting [4], 0.133 ± 0.018; under setting [5], 0.00695 ± 0.0037; under setting [6], 0.00933 ± 0.00035.

Turning to `C=C(C)C(CC=C(C)C)CC12CC(CC=C(C)C)C(C)(C)C(CC=C(C)C)(C(=O)C(=C(O)c3ccc(O)c(O)c3)C1=O)C2=O` (stereo not given) [Garcinol], the normalised cell viability came to 1 ± 0.012 under setting [1]; 1.01 ± 0.013 under setting [2]; 0.992 ± 0.014 under setting [3]; 0.997 ± 0.027 under setting [4]; 1.007 ± 0.0052 under setting [5]; 1.001 ± 0.01 under setting [6].

Turning to `O=[N+]([O-])c1ccc(-c2nc(-c3ccc(F)cc3)c(-c3ccncc3)[nH]2)cc1`, the normalised cell viability reads like this: under setting [1], 0.976 ± 0.019; under setting [2], 0.903 ± 0.014; under setting [3], 0.9707 ± 0.008; under setting [4], 0.865 ± 0.019; under setting [5], 0.996 ± 0.004; under setting [6], 0.962 ± 0.051.

Consider `N#C/C(=C/c1ccc(O)c(O)c1)C(=O)NCc1ccccc1` [Tyrphostin AG 490], for which the normalised cell viability was found to be 1.01 ± 0.016 under setting [1]; 1.03 ± 0.015 under setting [2]; 0.999 ± 0.028 under setting [3]; 1 ± 0.014 under setting [4]; 1.02 ± 0.01 under setting [5]; 1.02 ± 0.01 under setting [6].

For `C[C@H](Cc1ccc(O)c(O)c1)[C@@H](C)Cc1ccc(O)c(O)c1`, the normalised cell viability reads like this: under setting [1], 0.996 ± 0.013; under setting [2], 1.02 ± 0.02; under setting [3], 0.998 ± 0.013; under setting [4], 1.04 ± 0.058; under setting [5], 1.013 ± 0.0058; under setting [6], 1.02 ± 0.011.

Regarding `CO/N=C(\C(=O)N[C@@H]1C(=O)N2C(C(=O)O)=C(CSc3nc(=O)c(O)nn3C)CS[C@H]12)c1csc(N)n1` [Ceftriaxone sodium salt], the normalised cell viability under setting [1] was 0.985 ± 0.0052; the normalised cell viability under setting [2] turned out to be 0.995 ± 0.025; the normalised cell viability under setting [3] amounted to 0.849 ± 0.22; the normalised cell viability under setting [4] amounted to 0.992 ± 0.0057; the normalised cell viability under setting [5] was 0.964 ± 0.0069; the normalised cell viability under setting [6] was 0.9743 ± 0.006.

Turning to `Oc1ccc2ccccc2c1SSc1c(O)ccc2ccccc12`, the normalised cell viability runs as follows: under setting [1], 1.03 ± 0.01; under setting [2], 1.08 ± 0.021; under setting [3], 1.017 ± 0.0058; under setting [4], 1.01 ± 0.028; under setting [5], 1.013 ± 0.0058; under setting [6], 1.04 ± 0.01.

Take `CNc1nc(Nc2cnn(C3CCN(C4COC4)CC3F)c2Cl)ncc1C(F)(F)F` (stereo not given): the normalised cell viability was found to be 1.02 ± 0.01 under setting [1]; 1.05 ± 0.023 under setting [2]; 1.04 ± 0.01 under setting [3]; 1.05 ± 0.01 under setting [4]; 1.007 ± 0.0058 under setting [5]; 1.007 ± 0.0058 under setting [6].

Turning to `Cc1[nH]nc2ccc(-c3cncc(OC[C@@H](N)Cc4ccccc4)c3)cc12`, the normalised cell viability runs as follows: under setting [1], 0.452 ± 0.007; under setting [2], 0.0555 ± 0.0049; under setting [3], 0.792 ± 0.022; under setting [4], 0.129 ± 0.0089; under setting [5], 0.1 ± 0.012; under setting [6], 0.0136 ± 0.0021.

Turning to `C#Cc1ccc2c(c1)C(=O)N(C)Cc1c(C(=O)OCCCOC(=O)c3ncn4c3CN(C)C(=O)c3cc(C#C)ccc3-4)ncn1-2` [Xli 093 hydrate], the normalised cell viability reads like this: under setting [1], 0.999 ± 0.011; under setting [2], 1.01 ± 0.015; under setting [3], 1 ± 0.013; under setting [4], 1.01; under setting [5], 0.99 ± 0.01; under setting [6], 0.9967 ± 0.0015.

Take `CCN1CCN(Cc2ccc(-c3cc4c(N[C@H](C)c5ccccc5)ncnc4[nH]3)cc2)CC1`: the normalised cell viability was 0.812 ± 0.041 under setting [1]; 0.693 ± 0.043 under setting [2]; 0.885 ± 0.014 under setting [3]; 0.752 ± 0.047 under setting [4]; 0.8103 ± 0.0047 under setting [5]; 0.6 ± 0.016 under setting [6].

As to `COc1cc(CC(=O)O)ccc1O` [4-Hydroxy-3-methoxyphenylacetic acid], the normalised cell viability amounted to 1.007 ± 0.0058 under setting [1]; 1.01 ± 0.014 under setting [2]; 1.01 ± 0.01 under setting [3]; 1.02 under setting [4]; 1.01 ± 0.01 under setting [5]; 1.01 under setting [6].

Consider `COc1cc(OC)c(/C=C/S(=O)(=O)Cc2ccc(OC)c(NCC(=O)O)c2)c(OC)c1`, for which the normalised cell viability runs as follows: under setting [1], 0.307 ± 0.021; under setting [2], 0.261 ± 0.026; under setting [3], 0.572 ± 0.03; under setting [4], 0.572 ± 0.051; under setting [5], 0.0447 ± 0.0079; under setting [6], 0.0341 ± 0.0062.

On to `Cc1c(F)ccc(C(=O)Nc2cc([N+](=O)[O-])ccc2N2CCN(C)CC2)c1Cl`, for which the normalised cell viability under setting [1] came to 1.03 ± 0.011; the normalised cell viability under setting [2] turned out to be 0.987 ± 0.02; the normalised cell viability under setting [3] stood at 1.027 ± 0.0058; the normalised cell viability under setting [4] came to 1 ± 0.013; the normalised cell viability under setting [5] was 0.9957 ± 0.0075; the normalised cell viability under setting [6] was determined as 0.9963 ± 0.0047.

Turning to `O=C(O)[C@H]1NCCC[C@H]1C(=O)O` (relative stereo) [cis-Piperidine-2,3-dicarboxylic acid], the normalised cell viability is, setting by setting: under setting [1], 1 ± 0.016; under setting [2], 1 ± 0.022; under setting [3], 1 ± 0.018; under setting [4], 0.973 ± 0.0087; under setting [5], 0.987 ± 0.0092; under setting [6], 0.9887 ± 0.005.

Turning to `CSC(=N)NCCC[C@H](N)C(=O)O` [S-Methyl-L-thiocitrulline acetate], the normalised cell viability was determined as 1.003 ± 0.0058 under setting [1]; 0.984 ± 0.028 under setting [2]; 1.01 ± 0.01 under setting [3]; 0.989 ± 0.018 under setting [4]; 0.9847 ± 0.0051 under setting [5]; 0.994 ± 0.014 under setting [6].

`Nc1ccn([C@@H]2O[C@H](CO)[C@@H](O)[C@@H]2O)c(=O)n1`: the normalised cell viability reads like this: under setting [1], 0.178 ± 0.001; under setting [2], 0.115 ± 0.0035; under setting [3], 0.91 ± 0.011; under setting [4], 0.31 ± 0.04; under setting [5], 0.0325 ± 0.0032; under setting [6], 0.0276 ± 0.0059.

As for `Nc1ccn([C@@H]2O[C@H](CO)[C@@H](O)C2(F)F)c(=O)n1` [Gemcitabine hydrochloride; Gemcitabine HCl], the normalised cell viability was found to be 0.202 ± 0.0062 under setting [1]; 1.04 ± 0.015 under setting [2]; 0.422 ± 0.044 under setting [3]; 1.03 under setting [4]; 0.0536 ± 0.0027 under setting [5]; 1.013 ± 0.0058 under setting [6].

For `Nc1ncn([C@@H]2O[C@H](CO)[C@@H](O)[C@H]2O)c(=O)n1` [Azacitidine; 5-azacytidine], the normalised cell viability runs as follows: under setting [1], 1.04 ± 0.026; under setting [2], 1.11 ± 0.015; under setting [3], 1.04 ± 0.01; under setting [4], 1.1 ± 0.021; under setting [5], 0.98 ± 0.017; under setting [6], 0.766 ± 0.025.

As to `Nc1ccn([C@@H]2O[C@H](CO)[C@@H](O)[C@@H]2O)c(=O)n1` [Cytosine-1-beta-D-arabinofuranoside hydrochloride], the normalised cell viability runs as follows: under setting [1], 0.352 ± 0.026; under setting [2], 0.163 ± 0.022; under setting [3], 1.03 ± 0.017; under setting [4], 0.802 ± 0.22; under setting [5], 0.0913 ± 0.011; under setting [6], 0.0638 ± 0.0066.

In the case of `Nc1ncn([C@@H]2O[C@H](CO)[C@@H](O)[C@H]2O)c(=O)n1` [5-azacytidine], the normalised cell viability runs as follows: under setting [1], 1.006 ± 0.0063; under setting [2], 1.03; under setting [3], 1.01 ± 0.018; under setting [4], 1.08 ± 0.014; under setting [5], 0.972 ± 0.015; under setting [6], 0.8937 ± 0.006.

With `Nc1ncn([C@@H]2O[C@H](CO)[C@@H](O)[C@H]2O)c(=O)n1` [Azacitidine], the normalised cell viability reads like this: under setting [1], 1.03; under setting [2], 1.11 ± 0.025; under setting [3], 1 ± 0.037; under setting [4], 0.952 ± 0.24; under setting [5], 0.976 ± 0.011; under setting [6], 0.903 ± 0.017.

Values taken from the supplement of paper PMC8285479.
